Inhibition data for 88 molecules are collected here from PubChem BioAssay AID492956 (The Scripps Research Institute Molecular Screening Center, 2010).

The campaign covered roughly 340,000 compounds. About 3,300 (0.97%) were called active. This is one part of a sample in which actives are shown more often than they occur. Unmarked numbers belong to inactive results.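 Rule for the calls: active = inhibition above the mean over all tested compounds plus 3 SD (cut at about 30% in these data); inactive = the rest.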

In this experiment the target is Platelet-activating factor acetylhydrolase 2, cytoplasmic (Homo sapiens) (UniProt Q99487). The experiment can be described thus: PAFAH2 enzyme inhibitors, primary screen, biochemical, fluorescence polarization, human (AID 492956).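 Note: inhibitors block probe labeling of enzyme so polarization drops; 0% = enzyme with DMSO and 100% = wells lacking PAFAH2 protein.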 Particulars: recombinant PAFAH2, FP-rhodamine activity probe, at 3.39 µM, stronger effect = higher value. In general terms: Polarisation of emitted light reports the rotation of a fluorescent probe.
Regarding `O=C(Nc1nc(-c2ccco2)c(-c2ccco2)s1)c1ccco1`, the inhibition was 22.9%.
For the molecule `C(#CCN1CCOCC1)CCCN1CCOCC1`, the inhibition was 6.41%.
Consider `CC(C)c1ccc(NC(=O)COC(=O)c2ccc(CN3CCCC3=O)cc2)cc1`, for which the inhibition was 85% (active).
The same measure for `Cc1ccc(OCC(=O)Nc2cccc3c2CCCC3)cc1C`: -17.9%.
`CC(=O)Nc1cccc(C(=O)OCC(=O)c2ccc3c(c2)OCO3)c1`: the inhibition was -2.44%.
Take `Cn1c(=O)c2c(ncn2CC(=O)N/N=C/c2cn[nH]c2-c2ccc(F)cc2)n(C)c1=O`: the inhibition is 3.66%.
With `O=C(Nc1cccc(S(=O)(=O)NC2=NCCC2)c1)c1ccc(F)cc1F`, the inhibition was -3.56%.
Take `CCN(CC)S(=O)(=O)c1ccc2nc(CSc3nnnn3-c3ccc(O)cc3)[nH]c2c1`: the inhibition was -3.11%.
With `CCCCn1ccnc1C(=O)c1cccc(S(=O)(=O)N2c3ccccc3CC2C)c1` (stereo not drawn), the inhibition is 0.31%.
`CCc1ccc2nc(Nc3ncc(C(C)=O)c(C)n3)nc(C)c2c1`: the inhibition is 7.02%.
For `COc1ccc(-c2nc3c(s2)CCc2onc(-c4ccc(Br)cc4)c2-3)cc1`, the inhibition is -1.79%.
In the case of `Nc1nc(SCc2cccc(Br)c2)n[nH]1`, the inhibition was -14.7%.
As for `Cc1c(C)c2c(OCC(=O)NCCCO)cc3c(c2oc1=O)CCC(C)(C)O3`, the inhibition is 72.5% (active).
Regarding `O=c1oc(-c2ccco2)nc2sc3c(c12)CCCCC3`, the inhibition was 46.4% (active).
The same measure for `O=C(NCc1ccccc1Cl)C1CCCO1` (stereo not drawn): 6.52%; for `Cc1cc(C)nc(NC(=O)c2cccc([N+](=O)[O-])c2)c1`: -7.58%.
As for `O=C(COC(=O)c1ccccc1Cl)NC1CCCCCCC1`, the inhibition was 68.9% (active).
As for `NS(=O)(=O)c1ccc(NS(=O)(=O)/C=C/c2ccccc2)cc1`, the inhibition is 4.92%.
`Cc1cc(C)c(C#N)c(Nc2cccc(Br)c2)n1`: the inhibition was -4.25%.
With `O=C(COC(=O)c1ncc(Cl)c(Cl)c1Cl)NCc1cccs1`, the inhibition is -5.72%.
As for `Oc1ccc2ccc3cccc[n+]3c2c1`, the inhibition was 9.81%.
`Cc1cc(OCC(=O)NCC(O)c2ccccc2)c2c(C)c(C)c(=O)oc2c1` (stereo not drawn): the inhibition is 0.4%.
The result for `O=S(=O)(O)c1cc2onnc2c2ccccc12` reads 18.2%; that for `Nc1ccc2nc3c(=O)[nH]c(=S)[nH]c3nc2c1`, 58.3% (active); that for `CC(=O)Nc1ccc(NC(=O)C(C)OC(=O)c2ccccc2C(=O)c2ccc(Cl)c([N+](=O)[O-])c2)cc1` (stereo not drawn), -5.1%.
The same measure for `O=C(CSc1n[nH]c(-c2cccnc2)n1)Nc1ccc(Cl)cc1`: -7.75%; for `CCOC(=O)C1C(=O)OC2(CCCC2)C1C(=O)OCC` (stereo not drawn): -3.56%.
Consider `CC(=O)Oc1ccc2c(=O)oc(-c3ccc([N+](=O)[O-])cc3)nc2c1`, for which the inhibition was 29.4%.
The same measure for `CC(=O)Nc1ccc(NS(=O)(=O)c2cc(C)sc2C)cc1`: 5.36%; for `Cc1cc(C)cc(C(=O)NC(=S)Nc2ccc3[nH]c(=O)[nH]c3c2)c1`: -14%; for `CCOC(=O)C1=C(c2ccccc2)O/C(=C(/C(=O)OC)C(F)(F)F)S1`: 1.19%.
Consider `CCN(C(=O)COC(=O)c1sccc1C)c1c(N)n(Cc2ccccc2)c(=O)[nH]c1=O`, for which the inhibition was -2.58%.
In the case of `Cc1noc(C)c1C(=O)NC(C)c1ccc2c(c1)OCO2` (stereo not drawn), the inhibition was -1.75%.
`Cc1ccc(NC(=S)Nc2ncccc2C)c(C)c1`: the inhibition was -4.32%.
As to `O=C1CSC(=S)N1/N=C/c1ccc(O)c([N+](=O)[O-])c1`, the inhibition is 38.1% (active).
Turning to `O=C(/C=C/c1ccc([N+](=O)[O-])o1)NNC(=O)c1ccc(F)cc1`, the inhibition was 39.5% (active).
Regarding `Nn1c(SCC(=O)NC2CCCC2)nnc1-c1ccccc1F`, the inhibition was 3.8%.
The same measure for `CCN(CC)c1ccc(NC(=O)CN2C(=O)NC3(CCc4ccccc43)C2=O)cc1` (stereo not drawn): -0.31%.
With `O=C(NCc1ccccc1Cl)c1csc2c1CCCCC2`, the inhibition was 3.83%.
For the molecule `CCOc1ccccc1OCC(=O)Nc1ccccc1C(=O)NC1CC1`, the inhibition is 2.58%.
For the molecule `O=C(O)C(c1ccccc1)N1C(=O)/C(=C\c2ccc(-c3cccc(Cl)c3)o2)SC1=S` (stereo not drawn), the inhibition is 40.3% (active).
The same measure for `Cc1cn(C2CC(O)C(CO)O2)c(=O)n(CCCc2ccccc2)c1=O` (stereo not drawn): -0.23%.
In the case of `Cc1ccc(C)c(N2CCN(C(=O)CCc3nc4ccccc4[nH]3)CC2)c1`, the inhibition was 2.85%.
In the case of `CC1=NNC(=O)C1Cc1c(Cl)cccc1Cl` (stereo not drawn), the inhibition was 5.21%.
Regarding `O=C(NC1=CC(=O)c2ccccc2C1=O)c1ccccc1`, the inhibition is 45.2% (active).
Take `Cc1ccc(-c2nc3c(cnn3-c3ccccc3)c(=O)o2)cc1`: the inhibition was 59.4% (active).
As for `O=C(Cc1ccc(S(=O)(=O)N2CCOCC2)s1)NCCC(c1ccccc1)c1ccccc1`, the inhibition is 3.55%.
Turning to `Cc1cc(C(=O)COC(=O)C2CC2)c(C)n1-c1ccc(F)cc1`, the inhibition is 44.5% (active).
For `COc1ccccc1N1CC(O)=C(c2nc3ccccc3s2)C1=N`, the inhibition is 33.6% (active).
For `CCN(CC)CCCNC(=O)c1ccc2c(=O)n(Cc3ccc4c(c3)OCO4)c(=S)[nH]c2c1`, the inhibition is 4.33%.
The same measure for `O=C(CCC(=O)c1cccs1)NC1CCCCCC1`: 8.2%; for `CC(C)Cc1nnc(NC(=O)CCC(=O)Nc2ccc3cn[nH]c3c2)s1`: 1.65%.
Consider `COc1cccc(N(C(=O)c2snc(C(N)=O)c2N)C(C(=O)NCC2CCCO2)c2c[nH]c3ccccc23)c1` (stereo not drawn), for which the inhibition was -0.32%.
In the case of `NC(=O)C1CCN(C(=O)c2ccc3c(=O)n(Cc4cccc(Br)c4)c(=S)[nH]c3c2)CC1`, the inhibition is 1.48%.
`CCN(CC)CCCN1C(=O)C(=O)/C(=C(/O)c2c(C)nc3ccccn23)C1c1ccc(C)o1` (stereo not drawn): the inhibition was -8%.
As for `O=C(CN(Cc1ccccc1)C(=O)c1ccc2c(c1)OCCO2)NCc1ccc2c(c1)OCO2`, the inhibition is 1.54%.
Turning to `COC(=O)c1ccccc1NC(=O)C1(S(=O)(=O)c2ccc(Cl)cc2)CC1`, the inhibition is 4.24%.
Turning to `O=C1C2(c3ccccc3)CN(CCCO)CC1(c1ccccc1)CN(CCCO)C2`, the inhibition was 7.66%.
Regarding `O=C(c1cccnc1)N(c1cc2sc(=O)oc2c2ccccc12)S(=O)(=O)c1ccccc1`, the inhibition is 36.6% (active).
Consider `CCCN(CC1CC1)C(=O)COC(=O)c1ccc(C)cc1O`, for which the inhibition was 6.82%.
As to `CCn1c(/C=N/NC(=O)c2ccc(OC)cc2)nc2ccccc21`, the inhibition was 41.7% (active).
Consider `Cc1cccc(NC(=O)/C=C/c2ccc3c(c2)OCO3)n1`, for which the inhibition is 0.78%.
As to `CC(=O)Nc1cccc(C(=O)OCC(=O)NCc2cc(C)c(O)c(C)c2)c1`, the inhibition was 7.09%.
Regarding `Cc1noc(C)c1C(=O)N(CC(=O)NC1CCCC1)Cc1ccccc1F`, the inhibition was 3.06%.
`Cc1nnsc1C(=O)NCc1c(F)cccc1Cl`: the inhibition is 2.19%.
On to `CCCCN(C)c1ccc([N+](=O)[O-])cc1`, for which the inhibition is -0.55%.
Turning to `COc1cccc(NC(=O)COC(=O)CCOc2ccccc2OC)c1`, the inhibition was 3.71%.
Take `Cc1csc(NC(=O)CSc2ccc(-c3ccc(F)cc3)nn2)n1`: the inhibition was 1.11%.
The result for `O=C(CSc1nnc(COc2ccc(Cl)cc2)n1Cc1ccco1)N1CCNC1=O` reads 6.03%; that for `O=C(N/N=C/c1cc([N+](=O)[O-])ccc1O)/C(=C\c1cccs1)NC(=O)c1ccccc1`, -3.54%; that for `COc1ccc(NC(=O)ON=C2c3ccccc3-c3ccccc32)cc1`, -4.24%.
Take `COC(=O)CCSc1nccn1Cc1ccccc1`: the inhibition is 3.07%.
As for `CNN/C(N=Cc1ccc([N+](=O)[O-])s1)=N\S(=O)(=O)c1cc(C)c(Cl)cc1SCc1ccccc1`, the inhibition is 5.01%.
The result for `CC(=O)Cn1cnc2c(cnn2-c2ccccc2)c1=O` reads -0.98%.
As for `O=C(Nc1ccc(F)cc1)c1cccnc1N1CCOCC1`, the inhibition was -2.86%.
The result for `C/C=N/NC(=O)CCCC(=O)N/N=C/C` reads -3.09%; that for `O=C(c1c(F)cccc1F)N1CCN(c2ncc(Br)cn2)CC1`, 9.7%; that for `CCCCn1c(N)c(N(Cc2ccccc2OC)C(=O)COc2cc(C)ccc2Cl)c(=O)[nH]c1=O`, -1.09%.
Regarding `COc1ccc(NS(=O)(=O)c2ccc(C)c(C(=O)NCC(c3cccs3)N3CCOCC3)c2)cc1` (stereo not drawn), the inhibition is 7.05%.
`O=c1cccc(-c2ccc(Br)cc2)o1`: the inhibition is 1.7%.
`C=CCOc1ccc(C(=O)Nc2ccccc2C(=O)N2CCCC2)cc1`: the inhibition was 7.79%.
`Cc1ccc(Cl)cc1NC(=O)COC(=O)C1CCCCC1`: the inhibition was 37.4% (active).
The result for `Cc1ccc(Cl)cc1NC(=O)COC(=O)CC(C)(C)C` reads 6.71%.
The result for `COc1ccc(Cl)cc1C(=O)OCC(=O)NCc1cccs1` reads 1.83%; that for `COCCNC(=O)NC(=O)COC(=O)C1(c2ccc(Cl)cc2)CC1`, 13%; that for `CCOC(=O)C1CCCN(C(=O)c2ccc(C)c(S(=O)(=O)N3CCCCC3)c2)C1` (stereo not drawn), 3.86%.
Take `CC(C)CNC(=O)COC(=O)/C=C/c1ccccc1[N+](=O)[O-]`: the inhibition was 72.8% (active).
As for `Cc1cccc(CN2CCN(Cc3cnn(-c4ccccc4F)c3)CC2CCO)n1` (stereo not drawn), the inhibition is -6.68%.

By inhibition is commonly meant the relative decrease from the control value, in per cent.
